Assay outcomes deposited in PubChem BioAssay by National Center for Advancing Translational Sciences (NCATS).
CHX counter: counter-screen hit for Shiga toxin inhibitors, cycloheximide; cell reporter, cycloheximide protein synthesis inhibition counterscreen; max response, %; 300,000 tested, 12% active; in the data active = max response mostly above about 13%, no sharp cut-off; inactive = mostly below about 14%; note: read at 38.3 µM for the half of the compounds with a filed dose
Shiga toxin inh: Shiga toxin inhibition | Vero cells, Shiga toxin protein synthesis inhibition reporter | inhibition, % at 38.7 µM | 290,000 tested, 9.2% active | AID 2315; in the data active = inhibition mostly above about 28%, no sharp cut-off; inactive = mostly below about 43%
Pf growth 48h: inhibits P. falciparum growth in the first generation, 48 h. P. falciparum luciferase growth in erythrocytes, 48 h. Potency, µM (series often up to 28.7 µM), actives largely listed as inhibitors. 310,000 tested, 5.9% active
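Firefly luciferase activity from engineered P. falciparum reports growth; inhibitors lower the luminescent signal. Cultures contained 2% hematocrit erythrocytes at 0.1% final parasitemia.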
HCMV antiviral: human cytomegalovirus inhibition | HFF cells, HCMV-luciferase reporter, 72 h; hits give low values | AID 1259415 | 410,000 tested, 4.5% active | activity change, negative = inhibition, % at 57.5 µM; in the data active = activity change below about -60%; inconclusive = no clear call, values can overlap the other calls; inactive = above about -39%
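Inhibition of viral replication was scored as loss of reporter luminescence in HFFs infected with HCMV-luciferase (MOI 1 PFU/cell) for 72 h; compounds tested at 2 doses, normalized to buffer and Salinomycin controls.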
Pf growth 96h: P. falciparum growth inhibition at 96 hours | P. falciparum luciferase reporter growth, 96 h | Potency, µM (series often up to 28.7 µM), actives largely listed as inhibitors | 320,000 tested, 6.9% active | AID 504834
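Erythrocytes infected with luciferase-expressing P. falciparum were dispensed at 2% hematocrit and 0.05% parasitemia (final), then incubated with compounds 96 hours at 37 C in 5% CO2. Luminescence after detection reagent addition reported growth.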
Each line names hits and unclear results; the compound was inactive in the other large screens; ! = not active in a repeat. The list is not random: actives were taken first. Their share in the collection is about 20%. Unless noted, calls come from the whole dose curve; as a rule, active = well fitted inhibition curve with a large enough effect; inconclusive = small, poorly fitted or top-dose-only effect, or another doubt; inactive = no such curve, though single readings can be large or run the other way.

OC1(c2cccs2)CN(c2ccc(Br)cc2)C2=[N+]1CCCS2 (stereo not given)	Pf growth 48h inconclusive, Pf growth 96h inconclusive
COc1cccc(NC(=O)Nc2cc(C)ccc2OC)c1	HCMV antiviral inconclusive
CCC(C)(C(=O)NC1CCCC1)N(Cc1cccs1)C(=O)c1ccc2c(c1)OCO2 (stereo not given)	HCMV antiviral inconclusive
Cc1ccc(NC(=O)c2ccc3c(c2)CCN3S(C)(=O)=O)cc1	none (no result: CHX counter, Shiga toxin inh, Pf growth 48h, Pf growth 96h)
O=C1c2ccccc2C(=O)c2c(NCc3cccnc3)cccc21	Pf growth 48h inconclusive, HCMV antiviral inconclusive, Pf growth 96h inconclusive
CC(NC(=O)c1noc2c1CCCCC2)c1ccccc1 (stereo not given)	CHX counter 33, Shiga toxin inh 45, Pf growth 96h inconclusive
CC1=NN(c2ccccc2C(=O)O)C(=O)C1N=Nc1ccccc1 (stereo not given)	Pf growth 48h inconclusive
CCc1ccc(NC(=O)CSC2=Nc3ccccc3C3=NC(CCC(=O)NCc4ccccc4OC)C(=O)N23)cc1 (stereo not given)	none (no result: CHX counter, Shiga toxin inh, Pf growth 48h, Pf growth 96h)
COc1cccc(CN2CCN(Cc3nc(-c4cccs4)oc3C)CC2CCO)c1 (stereo not given)	Pf growth 48h 9.3µM, Pf growth 96h inconclusive
O=C(c1cc(-c2ccc(Cl)cc2)n[nH]1)N1CCc2ccccc2C1	none
COc1cccc(NC(=O)Nc2cc(C)ccc2F)c1	CHX counter 27, Shiga toxin inh 95
O=C(/C=C/c1ccccc1)c1ccc2c(c1)OCCCCO2	CHX counter 43, Shiga toxin inh 41
O=C(Nc1ccc(C(=O)N2CCCC2)cc1)c1ccccc1F	CHX counter 36.5, Shiga toxin inh 65.6 (no result: Pf growth 96h)
COc1ccc(NCc2cc3cc4c(cc3n(CC(=O)Nc3ccc(C)cc3C)c2=O)OCO4)cc1	none (no result: CHX counter, Shiga toxin inh, Pf growth 48h, Pf growth 96h)
CCOC(=O)C1(Cc2ccccc2C(F)(F)F)CCN(CC(O)CO)CC1 (stereo not given)	none
O=C(NC(=S)Nc1cc(-c2nc3ccccc3[nH]2)ccc1Cl)c1ccc2c(c1)OCO2	CHX counter 70, Shiga toxin inh 78, Pf growth 48h 4.7µM, HCMV antiviral -76, Pf growth 96h inconclusive
CC1Cc2ccccc2N1S(=O)(=O)c1cccc(C(=O)N2CCN(c3ncccn3)CC2)c1 (stereo not given)	Pf growth 48h inconclusive, HCMV antiviral -98.1, Pf growth 96h inconclusive
Cn1c(SCc2ccc(Br)cc2)nnc1-c1cccs1	Pf growth 48h inconclusive, Pf growth 96h inconclusive
CCC(=O)Nc1nnc(C)s1	none
Cc1ccnc(NC(=O)Nc2ccc3c(c2)N(C)C(=O)CS3)c1	CHX counter 83, Shiga toxin inh 156, Pf growth 96h 13µM
Cc1ccc(OCC(O)Cn2c(=N)n(CCN3CCCCC3)c3ccccc32)cc1 (stereo not given)	Pf growth 48h 3.7µM, HCMV antiviral -82!
CCOC(=O)C1CCN(S(=O)(=O)c2ccc3c(c2)NC(=O)CS3)CC1	none
CC(C)Cc1nnc(NC(=O)C2CCCC2)s1	CHX counter 24
Nc1cccc2cc(-c3ccccc3)oc12	none (no result: CHX counter, Shiga toxin inh)
CCOc1ccc(C(=O)Nc2ccccc2-c2ccccc2)cc1Cl	none
Cc1ccnc(NCc2cc(C)ccc2O)c1	CHX counter 19, Pf growth 48h inconclusive (no result: Shiga toxin inh)
CCOc1ccccc1NC(=O)CSc1c2c(nc3ccc(Cl)cc13)CCCC2	none (no result: CHX counter, Shiga toxin inh, Pf growth 48h, Pf growth 96h)
NS(=O)(=O)c1ccc(CCNC(=O)CN2CCN(c3cccc(Cl)c3)CC2)cc1	HCMV antiviral -88.5
Cc1nnsc1C(=O)Nc1ccccc1	Pf growth 96h 10µM
COc1ccc(CCNC(=O)c2cnc3ccccc3n2)cc1	CHX counter 14.5
CCn1c(SCc2ccc(F)cc2)nc2c(c1=O)SCC2	Pf growth 48h inconclusive, Pf growth 96h inconclusive
O=C(CSc1nnc(CNC(=O)c2c(F)cccc2F)o1)NCc1ccco1	none (no result: HCMV antiviral)
Cc1cccc(Oc2cc(NC(=O)c3ccccc3)cc([N+](=O)[O-])c2)c1	HCMV antiviral -64, Pf growth 96h inconclusive
